Source: PubChem BioAssay (NCATS)
Results filed as inconclusive are left out. Unmarked numbers belong to inactive results. The source made the active and inactive calls. Calls come from the whole dose curve; as a rule, active = well fitted inhibition curve with a large enough effect; inconclusive = small, poorly fitted or top-dose-only effect; inactive = flat fitted curve, though single readings scatter.

Test system: HaCat
Experiment: Cytotoxic Profiling of Annotated Libraries Using Quantitative High-Throughput Screening (AID 1296008); note: nearly all actives have a fitted effect of over 60% in size
Conditions: Five cell lines viability, CellTiter-Glo ATP luminescence, 48-72 h; max response: hits give low values
Outline: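 Cells exposed to compounds for 48 or 72 hr at 37 degrees Celsius. Viability read as ATP-coupled luminescence with CellTiter-Glo after 10 min at room temperature.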
% is set by controls: 0 for no effect and ±100 for the full control effect; potency is the fitted concentration of half-maximal effect.

Q: CC(=O)OC1C[C@]2(C)C(O)CC(C)=C[C@H](OC(=O)c3ccc(O)cc3)C2[C@]1(O)C(C)C (stereo not given in full) was tested. Which max response did it give?
A: The max response was -0.241%.

Q: With N#C[C@@H]1CCCN1C(=O)CNC12CC3CC(CC(O)(C3)C1)C2 as the compound, how does the max response read?
A: Its max response is -2.22%.

Q: Which outcome does the source give for COc1cc(C(=O)OC[C@H]2O[C@@H](Oc3ccccc3/C=C/C(=O)O)[C@H](O)[C@@H](O)[C@@H]2O)cc(OC)c1OC here?
A: Its outcome is “inactive”.

Q: With CC(C)CC(=O)OC1OC=C(CO[C@@H]2O[C@H](CO)[C@@H](O)[C@H](O)[C@H]2O)C2CC(O)C(O)(CO)C12 (stereo not given in full) as the compound, how does the max response read?
A: The max response was -4.52%.

Q: For Cc1cc(Nc2nc(NC(C)c3ncc(F)cn3)ncc2Cl)n[nH]1 (stereo not given), which max response is on record?
A: Its max response is 0.354%.

Q: With CC(=O)O[C@H]1C[C@@](O)(C(C)C)C2[C@@H](OC(=O)c3ccc(O)cc3)C[C@@]3(C)O[C@H]3C[C@]21C (stereo not given in full) as the compound, how does the max response read?
A: The max response was -5.18%.

Q: How did the max response turn out when C=C[C@H]1C(O[C@@H]2O[C@H](CO)[C@@H](O)[C@H](O)[C@H]2O)OC=C2C(=O)N3CCc4c([nH]c5ccccc45)[C@H]3C[C@H]21 (stereo not given in full) was run?
A: The max response was 2.83%.

Q: How did the max response turn out when O=C(CCCCN1CCOCC1)Nc1ccc(-c2cccnc2)cc1 was run?
A: The max response was -1.44%.

Q: With CCc1cc(CN2CC(C(=O)O)C2)sc1-c1noc(-c2ccc(Oc3ccccc3)cc2)n1 as the compound, how does the max response read?
A: The max response was -26.8%.

Q: Which outcome does the source give for C[C@@H]1CCC2C(C)(C)[C@H](O)CC[C@]2(C)[C@@]12Cc1c(O)cc3c(c1O2)CN([C@@H](CCC(=O)O)C(=O)O)C3=O (stereo not given in full) here?
A: The outcome was “inactive”.

Q: With CC1OC(OCC2OC(OC3CCC4(C)C(CCC5(C)C4CC=C4C6CC(C)(C)CCC6(C(=O)OC6OC(CO)C(O)C(O)C6O)CCC45C)C3(C)CO)C(O)C(O)C2O)C(O)C(O)C1O (stereo not given) as the compound, how does the max response read?
A: Its max response is 2.13%.

Q: With CN(CCc1ccc(Nc2ncc(-c3cccnc3)s2)cc1)Cc1ccccc1 as the compound, how does the max response read?
A: Its max response is -1.85%.

Q: For COc1ccc2[nH]c3c(-c4cccc5ccccc45)nccc3c2c1, which outcome is on record?
A: The outcome was “inactive”.

Q: With C[C@@H]1CCC2C(C)(C)[C@H](O)CC[C@]2(C)[C@@]12Cc1c(O)cc3c(c1O2)CNC3=O (stereo not given in full) as the compound, how does the max response read?
A: Its max response is -68.6%.

Q: Which max response does the source give for CC(O)CO[C@@H]1O[C@H](CO)[C@@H](O)[C@H](O)[C@H]1O (stereo not given in full) here?
A: Its max response is -15.1%.

Q: With OC[C@H]1O[C@@H](OC[C@H]2O[C@@H](OC/C=C/c3ccccc3)[C@H](O)[C@@H](O)[C@@H]2O)[C@@H](O)[C@@H]1O as the compound, how does the max response read?
A: The max response was -0.518%.

Q: Which Potency does the source give for CC1COC(Nc2ccc3ncnc(Nc4ccc(OCc5nccs5)c(Cl)c4)c3c2)=N1 (stereo not given) here?
A: Its Potency is 1840 nM (active).

Q: For C[C@H](O)[C@H](O)/C=C/c1cccc(O)c1CO, which max response is on record?
A: Its max response is -3.13%.

Q: COc1cc(C)c(C(=O)O[C@H]2[C@@H](OC(C)=O)[C@H](n3ccc(=O)[nH]c3=O)O[C@@H]2CO)c(OC)c1 was tested. Which max response did it give?
A: The max response was -9.32%.

Q: For CN[C@H](CC(C)C)C(=O)N[C@H]1C(=O)N[C@@H](CC(N)=O)C(=O)N[C@H]2C(=O)N[C@H]3C(=O)N[C@H](C(=O)N[C@H](C(=O)O)c4cc(O)cc(O)c4-c4cc3ccc4O)[C@H](O[C@H]3C[C@](C)(N)[C@@H](O)[C@H](C)O3)c3ccc(c(Cl)c3)Oc3cc2cc(c3O[C@@H]2O[C@H](CO)[C@@H](O)[C@H](O)[C@H]2O[C@H]2C[C@](C)(NCc3ccc(-c4ccc(Cl)cc4)cc3)[C@@H](O)[C@H](C)O2)Oc2ccc(cc2Cl)[C@H]1O, which max response is on record?
A: The max response was -0.936%.
